# Source: PubChem BioAssay AID1159580 (chemical genetic matrix, 2015)
# About 2,000 (36%) of roughly 5,500 compounds were called active. Another 18% or so got no clear call; they are omitted. Some of the results follow. Values without a mark were called inactive. No stated cut-off is given here; in the data, active means normalized growth mostly below about 0.91 (no sharp cut-off); inconclusive means no clear call, values can overlap the other calls; inactive means mostly above about 0.92.
# Assay: chemical genetic growth profiling, strain panel (AID 1159580);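 further: tested at 20 µM; growth read once vehicle control cultures reached saturation at 30 °C; 1 = growth at the plate median or of vehicle wells; lower values mean less growth of the strain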
# Conditions: growth OD
smiles,measurement,setting,value
O=c1c(O)c(-c2ccccc2)oc2cc(O)ccc12,normalized growth,"S. cerevisiae deletion strains, locus YKL009W, strain mrt4, active compounds read low",0.932
same,normalized growth,"S. cerevisiae deletion strains, locus YKL068W, active compounds read low",0.948
same,normalized growth,"S. cerevisiae deletion strains, locus YKL085W, strain MDH1 (second series), active compounds read low",0.911 (active)
same,normalized growth,"S. cerevisiae deletion strains, locus YKL085W, strain MDH1, active compounds read low",0.911 (active)
same,normalized growth,"S. cerevisiae deletion strains, locus YKL160W, strain elf1, active compounds read low",0.772 (active)
same,normalized growth,"S. cerevisiae deletion strains, locus YKL190W, strain CNB1, active compounds read low",0.4 (active)
same,normalized growth,"S. cerevisiae deletion strains, locus YKR001C, strain vps1, active compounds read low",0.708 (active)
same,normalized growth,"S. cerevisiae deletion strains, locus YKR026C, strain gcn3, active compounds read low",0.879 (active)
same,normalized growth,"S. cerevisiae deletion strains, locus YKR091W, strain srl3, active compounds read low",0.834 (active)
same,normalized growth,"S. cerevisiae deletion strains, locus YLL001W, strain dnm1, active compounds read low",0.827 (active)
same,normalized growth,"S. cerevisiae deletion strains, locus YLL026W, active compounds read low",0.558 (active)
same,normalized growth,"S. cerevisiae deletion strains, locus YLL041C, strain sdh2, active compounds read low",0.85 (active)
same,normalized growth,"S. cerevisiae deletion strains, locus YLR027C, strain aat2, active compounds read low",0.701 (active)
same,normalized growth,"S. cerevisiae deletion strains, locus YLR039C, strain RIC1, active compounds read low",0.236 (active)
same,normalized growth,"S. cerevisiae deletion strains, locus YLR058C, strain SHM2, active compounds read low",0.514 (active)
same,normalized growth,"S. cerevisiae deletion strains, locus YLR102C, strain apc9, active compounds read low",0.935
same,normalized growth,"S. cerevisiae deletion strains, locus YLR113W, strain HOG1, active compounds read low",1
same,normalized growth,"S. cerevisiae deletion strains, locus YLR221C, strain rsa3, active compounds read low",0.759 (active)
same,normalized growth,"S. cerevisiae deletion strains, locus YLR258W, strain gsy2, active compounds read low",0.699 (active)
same,normalized growth,"S. cerevisiae deletion strains, locus YLR262C, strain YPT6 (second series), active compounds read low",0.341 (active)
same,normalized growth,"S. cerevisiae deletion strains, locus YLR262C, strain YPT6, active compounds read low",0.263 (active)
same,normalized growth,"S. cerevisiae deletion strains, locus YLR268W, strain sec22, active compounds read low",0.62 (active)
same,normalized growth,"S. cerevisiae deletion strains, locus YLR320W, strain mms22, active compounds read low",0.674 (active)
same,normalized growth,"S. cerevisiae deletion strains, locus YLR330W, strain CHS5, active compounds read low",0.663 (active)
same,normalized growth,"S. cerevisiae deletion strains, locus YLR342W, strain FKS1 (second series), active compounds read low",0.51 (active)
same,normalized growth,"S. cerevisiae deletion strains, locus YLR342W, strain FKS1, active compounds read low",0.765 (active)
same,normalized growth,"S. cerevisiae deletion strains, locus YLR357W, strain rsc2, active compounds read low",0.717 (active)
same,normalized growth,"S. cerevisiae deletion strains, locus YLR370C, strain arc18, active compounds read low",0.738 (active)
same,normalized growth,"S. cerevisiae deletion strains, locus YLR371W, strain rom2, active compounds read low",0.636 (active)
same,normalized growth,"S. cerevisiae deletion strains, locus YLR384C, strain iki3, active compounds read low",0.906 (active)
same,normalized growth,"S. cerevisiae deletion strains, locus YLR418C, strain cdc73, active compounds read low",0.357 (active)
same,normalized growth,"S. cerevisiae deletion strains, locus YML016C, strain PPZ1, active compounds read low",0.455 (active)
same,normalized growth,"S. cerevisiae deletion strains, locus YML032C, strain rad52, active compounds read low",0.872 (active)
same,normalized growth,"S. cerevisiae deletion strains, locus YML120C, strain ndi1, active compounds read low",0.887 (active)
same,normalized growth,"S. cerevisiae deletion strains, locus YML124C, strain tub3, active compounds read low",0.827 (active)
same,normalized growth,"S. cerevisiae deletion strains, locus YMR058W, strain fet3, active compounds read low",0.104 (active)
same,normalized growth,"S. cerevisiae deletion strains, locus YMR078C, strain ctf18, active compounds read low",0.909 (active)
same,normalized growth,"S. cerevisiae deletion strains, locus YMR125W, strain sto1, active compounds read low",0.929
same,normalized growth,"S. cerevisiae deletion strains, locus YMR129W, active compounds read low",0.838 (active)
same,normalized growth,"S. cerevisiae deletion strains, locus YMR205C, strain PFK2, active compounds read low",0.639 (active)
same,normalized growth,"S. cerevisiae deletion strains, locus YMR223W, strain ubp8, active compounds read low",0.685 (active)
same,normalized growth,"S. cerevisiae deletion strains, locus YMR231W, strain pep5, active compounds read low",0.336 (active)
same,normalized growth,"S. cerevisiae deletion strains, locus YMR307W, strain GAS1, active compounds read low",0.328 (active)
same,normalized growth,"S. cerevisiae deletion strains, locus YNL067W, strain RPL9B, active compounds read low",0.496 (active)
same,normalized growth,"S. cerevisiae deletion strains, locus YNL071W, strain lat1, active compounds read low",0.709 (active)
same,normalized growth,"S. cerevisiae deletion strains, locus YNL128W, strain TEP1, active compounds read low",0.319 (active)
same,normalized growth,"S. cerevisiae deletion strains, locus YNL153C, strain GIM3, active compounds read low",0.577 (active)
same,normalized growth,"S. cerevisiae deletion strains, locus YNL183C, strain NPR1, active compounds read low",0.98
same,normalized growth,"S. cerevisiae deletion strains, locus YNL209W, strain ssb2, active compounds read low",0.335 (active)
same,normalized growth,"S. cerevisiae deletion strains, locus YNL233W, strain BNI4, active compounds read low",0.479 (active)
same,normalized growth,"S. cerevisiae deletion strains, locus YNL248C, strain rpa49, active compounds read low",0.859 (active)
same,normalized growth,"S. cerevisiae deletion strains, locus YNL250W, strain rad50, active compounds read low",0.927
same,normalized growth,"S. cerevisiae deletion strains, locus YNL271C, strain bni1, active compounds read low",0.858 (active)
same,normalized growth,"S. cerevisiae deletion strains, locus YNL298W, strain CLA4, active compounds read low",0.914
same,normalized growth,"S. cerevisiae deletion strains, locus YNL307C, strain MCK1, active compounds read low",0.745 (active)
same,normalized growth,"S. cerevisiae deletion strains, locus YNL322C, strain KRE1 (second series), active compounds read low",0.971
same,normalized growth,"S. cerevisiae deletion strains, locus YNL322C, strain KRE1, active compounds read low",0.415 (active)
same,normalized growth,"S. cerevisiae deletion strains, locus YNR049C, strain mso1, active compounds read low",0.895 (active)
same,normalized growth,"S. cerevisiae deletion strains, locus YNR052C, strain pop2, active compounds read low",0.713 (active)
same,normalized growth,"S. cerevisiae deletion strains, locus YOL006C, strain TOP1, active compounds read low",0.167 (active)
same,normalized growth,"S. cerevisiae deletion strains, locus YOL012C, strain htz1",0.446
same,normalized growth,"S. cerevisiae deletion strains, locus YOL147C, strain pex11, active compounds read low",0.914 (active)
same,normalized growth,"S. cerevisiae deletion strains, locus YOR001W, strain rrp6, active compounds read low",0.873 (active)
same,normalized growth,"S. cerevisiae deletion strains, locus YOR061W, strain CKA2, active compounds read low",0.682 (active)
same,normalized growth,"S. cerevisiae deletion strains, locus YOR069W, strain VPS5, active compounds read low",0.614 (active)
same,normalized growth,"S. cerevisiae deletion strains, locus YOR070C, strain gyp1, active compounds read low",0.739 (active)
same,normalized growth,"S. cerevisiae deletion strains, locus YOR080W, strain dia2, active compounds read low",0.777 (active)
same,normalized growth,"S. cerevisiae deletion strains, locus YOR083W, strain WHI5, active compounds read low",0.695 (active)
same,normalized growth,"S. cerevisiae deletion strains, locus YOR106W, strain vam3, active compounds read low",0.27 (active)
same,normalized growth,"S. cerevisiae deletion strains, locus YOR136W, strain idh2, active compounds read low",0.909 (active)
same,normalized growth,"S. cerevisiae deletion strains, locus YOR144C, strain elg1, active compounds read low",0.94
same,normalized growth,"S. cerevisiae deletion strains, locus YOR184W, strain ser1, active compounds read low",0.5 (active)
same,normalized growth,"S. cerevisiae deletion strains, locus YOR231W, strain MKK1, active compounds read low",1.03
same,normalized growth,"S. cerevisiae deletion strains, locus YOR265W, strain rbl2, active compounds read low",0.71 (active)
same,normalized growth,"S. cerevisiae deletion strains, locus YOR270C, strain vph1, active compounds read low",0.306 (active)
same,normalized growth,"S. cerevisiae deletion strains, locus YOR290C, strain snf2, active compounds read low",0.754 (active)
same,normalized growth,"S. cerevisiae deletion strains, locus YOR316C, strain cot1, active compounds read low",0.903 (active)
same,normalized growth,"S. cerevisiae deletion strains, locus YPL051W, strain arl3, active compounds read low",0.439 (active)
same,normalized growth,"S. cerevisiae deletion strains, locus YPL055C, strain LGE1, active compounds read low",0.363 (active)
same,normalized growth,"S. cerevisiae deletion strains, locus YPL078C, strain atp4, active compounds read low",0.845 (active)
same,normalized growth,"S. cerevisiae deletion strains, locus YPL106C, strain sse1, active compounds read low",0.65 (active)
same,normalized growth,"S. cerevisiae deletion strains, locus YPL240C, strain hsp82, active compounds read low",0.81 (active)
same,normalized growth,"S. cerevisiae deletion strains, locus YPL241C, strain CIN2, active compounds read low",0.719 (active)
same,normalized growth,"S. cerevisiae deletion strains, locus YPL256C, strain CLN2, active compounds read low",1.06
same,normalized growth,"S. cerevisiae deletion strains, locus YPR119W, strain clb2, active compounds read low",0.931 (active)
same,normalized growth,"S. cerevisiae deletion strains, locus YPR141C, strain kar3, active compounds read low",0.942
same,normalized growth,"S. cerevisiae deletion strains, locus YPR163C, strain tif3, active compounds read low",0.844 (active)
same,normalized growth,"S. cerevisiae deletion strains, locus YPR167C, strain met16, active compounds read low",0.734 (active)
same,normalized growth,"S. cerevisiae deletion strains, strain wtn01, active compounds read low",0.751 (active)
same,normalized growth,"S. cerevisiae strains, strain wild type, active compounds read low",0.246 (active)
